# Compound activity from PubChem BioAssay.
# PLK1 PBD block: blocks phosphopeptide binding to human PLK1 polo-box domain. Plk1 PBD binding of FITC phosphopeptide, fluorescence polarization. AID 720504. hit rate 2.8% among 360,000. Potency, µM, for the others: max response, negative = inhibition, most hits filed as inhibitors; note: series mostly up to about 57 µM; % is set by controls: 0 for no effect and ±100 for the full control effect; nearly all actives have a fitted effect of over 65% in size
# JMJD2A Tudor inh: inhibitors of human JMJD2A Tudor domain; O75164; AlphaScreen JMJD2A-Tudor / H3K4me3 peptide binding; Potency, µM (highest dose often 114 µM), without a hit: at the top dose activity change, negative = inhibition, most hits filed as inhibitors; hit rate 4.4% among 390,000; note: % is set by controls: 0 for no effect and ±100 for the full control effect; nearly all actives have a fitted effect of over 50% in size
# Sfp PPTase inh: Sfp phosphopantetheinyl transferase inhibition; Q9F4F7; Biochemical Sfp PPTase activity, qHTS; Potency, µM, for the others: largest response in the series, negative = inhibition, usual class: inhibitors; hit rate 3.5% among 310,000; AID 1490;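 note: the enzyme is Sfp with the accession as filed and its product quenches rhodamine fluorescence; 0% = enzyme reaction without inhibitor and -100% = no enzyme wells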
#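 Buffer: 50 mM Hepes-Na pH 7.6, 10 mM MgCl2, 0.01% Nonidet P-40, 0.01% BSA. Enzyme 15 nM, pre-exposed to compound 15 min; substrates then added and fluorescence change tracked over 30 min.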
# BAZ2B inh: inhibitors of human BAZ2B bromodomain; AID 504333; AlphaScreen BAZ2B-H3K14Ac peptide displacement; hit rate 4.4% among 360,000; Potency, µM (top dose mostly 114 µM), without a hit: at the highest dose activity change, negative = inhibition, usual class: inhibitors; note: % is set by controls: 0 for no effect and ±100 for the full control effect; nearly all actives have a fitted effect of over 60% in size
# Target sequence (Q9UIF8 whole entry, looked up): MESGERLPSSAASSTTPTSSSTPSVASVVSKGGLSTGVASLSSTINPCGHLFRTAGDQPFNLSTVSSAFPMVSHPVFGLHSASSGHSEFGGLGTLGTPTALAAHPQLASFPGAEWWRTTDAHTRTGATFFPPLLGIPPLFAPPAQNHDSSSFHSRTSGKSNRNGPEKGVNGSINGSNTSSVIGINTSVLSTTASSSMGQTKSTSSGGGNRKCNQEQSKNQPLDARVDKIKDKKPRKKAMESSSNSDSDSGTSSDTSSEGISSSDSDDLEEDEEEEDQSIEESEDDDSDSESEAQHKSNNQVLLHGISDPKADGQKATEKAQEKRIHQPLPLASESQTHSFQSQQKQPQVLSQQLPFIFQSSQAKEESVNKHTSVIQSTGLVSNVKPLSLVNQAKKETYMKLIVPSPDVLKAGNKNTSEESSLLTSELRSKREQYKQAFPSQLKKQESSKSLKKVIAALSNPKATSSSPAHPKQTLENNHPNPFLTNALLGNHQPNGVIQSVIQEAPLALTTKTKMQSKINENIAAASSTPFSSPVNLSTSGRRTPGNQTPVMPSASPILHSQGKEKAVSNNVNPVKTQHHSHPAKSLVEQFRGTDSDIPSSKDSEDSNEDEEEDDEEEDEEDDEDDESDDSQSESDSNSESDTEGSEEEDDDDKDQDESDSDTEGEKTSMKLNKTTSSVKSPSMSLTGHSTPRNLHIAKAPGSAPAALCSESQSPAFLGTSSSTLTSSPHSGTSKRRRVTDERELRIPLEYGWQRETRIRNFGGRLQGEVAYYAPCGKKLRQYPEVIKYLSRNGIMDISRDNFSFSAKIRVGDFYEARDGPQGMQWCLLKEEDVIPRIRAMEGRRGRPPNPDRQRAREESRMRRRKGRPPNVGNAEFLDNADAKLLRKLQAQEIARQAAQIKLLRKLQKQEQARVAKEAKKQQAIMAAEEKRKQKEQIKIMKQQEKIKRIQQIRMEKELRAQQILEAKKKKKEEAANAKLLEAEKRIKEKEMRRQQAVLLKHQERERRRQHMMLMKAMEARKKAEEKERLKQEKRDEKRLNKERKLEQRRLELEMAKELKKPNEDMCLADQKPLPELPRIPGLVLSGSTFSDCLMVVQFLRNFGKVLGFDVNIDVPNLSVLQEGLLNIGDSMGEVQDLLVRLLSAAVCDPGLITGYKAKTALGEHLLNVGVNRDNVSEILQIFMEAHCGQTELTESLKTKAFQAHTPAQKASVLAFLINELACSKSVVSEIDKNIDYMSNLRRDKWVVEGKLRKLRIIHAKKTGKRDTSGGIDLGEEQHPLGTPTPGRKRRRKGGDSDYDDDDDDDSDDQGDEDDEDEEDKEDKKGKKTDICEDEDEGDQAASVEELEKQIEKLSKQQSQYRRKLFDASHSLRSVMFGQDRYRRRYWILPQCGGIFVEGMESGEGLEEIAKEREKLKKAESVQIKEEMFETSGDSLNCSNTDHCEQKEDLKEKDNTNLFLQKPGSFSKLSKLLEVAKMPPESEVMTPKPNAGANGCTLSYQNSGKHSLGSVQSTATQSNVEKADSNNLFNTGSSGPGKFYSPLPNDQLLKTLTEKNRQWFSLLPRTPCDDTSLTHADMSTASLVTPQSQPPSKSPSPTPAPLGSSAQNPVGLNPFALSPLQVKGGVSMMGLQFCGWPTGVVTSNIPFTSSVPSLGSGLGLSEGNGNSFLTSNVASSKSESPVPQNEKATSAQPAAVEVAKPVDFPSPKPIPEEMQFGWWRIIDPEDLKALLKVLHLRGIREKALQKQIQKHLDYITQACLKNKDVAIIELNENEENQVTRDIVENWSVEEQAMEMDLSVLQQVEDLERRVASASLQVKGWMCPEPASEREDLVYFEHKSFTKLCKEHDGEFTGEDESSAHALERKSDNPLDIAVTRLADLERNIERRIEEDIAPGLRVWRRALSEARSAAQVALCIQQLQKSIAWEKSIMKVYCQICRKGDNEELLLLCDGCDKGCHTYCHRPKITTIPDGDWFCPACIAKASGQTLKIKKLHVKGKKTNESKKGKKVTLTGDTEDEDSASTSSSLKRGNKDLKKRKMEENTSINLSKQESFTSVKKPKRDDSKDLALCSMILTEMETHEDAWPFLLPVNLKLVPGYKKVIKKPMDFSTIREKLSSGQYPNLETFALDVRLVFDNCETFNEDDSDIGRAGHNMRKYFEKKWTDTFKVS
#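 BAZ2B (50 nM) with biotin-H3(5-23)K14Ac peptide (50 nM) in PBS pH 7.4, 0.01% Tween-20, preformed 30 min, then compound 30 min at room temperature; top concentration 110uM. AlphaScreen streptavidin donor/nickel chelate acceptor beads (10 ug/mL final), 20 min dark, signal read.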
# HP1b binding inh: HP1-beta chromodomain-methylated histone interaction inhibition; Potency, µM (highest dose often 114 µM), without a hit: top-dose activity change, negative = inhibition, most hits filed as inhibitors; hit rate 0.56% among 390,000; AID 540317; AlphaScreen HP1-beta / biotin-H3K9me3 peptide binding; P83916; note: nearly all actives have a fitted effect of over 70% in size
#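 Compound inhibition of the preformed complex between 50 nM HP1-beta and 50 nM biotinylated H3K9me3 peptide was read by AlphaScreen. Buffer was PBS pH 7.4 with 0.01% Tween-20. Incubations ran 30 min at room temperature, with 10 ug/mL donor/acceptor beads.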
# G9a inh: blocks human histone lysine methyltransferase G9a; Q96KQ7; G9a H3K9 monomethylation, AlphaScreen, 2 h; Potency, µM (titrated, usually from 102 µM), for the others: at the top dose activity, negative = inhibition, actives largely listed as inhibitors; hit rate 8.8% among 350,000; note: % is set by controls: 0 for no effect and ±100 for the full control effect; nearly all actives have a fitted effect of over 75% in size
#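 G9a (20 nM) preincubated 15 min RT with compounds, then 500 nM biotinylated H3K9 peptide and 20 uM SAM added; 2 h RT reaction. Monomethyl-H3K9 product detected by AlphaScreen with anti-H3K9me1 antibody, streptavidin donor and anti-rabbit IgG acceptor beads.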
# * marks the source's active call; other numbers are inactive results; ? = inconclusive; nt = not tested or not shown; ! = repeats disagree; [ ] = remark or other dose. In the library only some 12% were active in any assay of this set; here they are far more common. Calls come from the whole dose curve; as a rule, active = well fitted curve in the direction sought with a large enough effect; inconclusive = small, poorly fitted or top-dose-only effect, or another doubt; inactive = no such curve, though single readings can be large; an effect the other way counts as inactive or inconclusive. Potency is the fitted concentration of half-maximal effect.
SMILES,PLK1 PBD block,JMJD2A Tudor inh,Sfp PPTase inh,BAZ2B inh,HP1b binding inh,G9a inh
CSc1nc(-c2ccccc2)nc(N)c1C(C)=O,nt,nt,-7.2%,-2.8%,nt,?
COC(=O)c1ccc(CN2CCCC(CCC(=O)NCc3ccc(C)o3)C2)cc1 (configuration not stated),23.8µM*,?,10.3%,-23.1%,-17.4%,-30.6%
COc1ccccc1C(=O)NC(=S)Nc1ccc(N2CCOCC2)c(Cl)c1,?,-35.6%,31.6µM*,-32.7%,-11.1%,8.91µM*
O=c1nc2s/c(=C\c3ccco3)c(=O)n2nc1Cc1ccc(F)cc1,-22.8%,56.2µM*,44.7µM*,22.4µM*,?,?
Cc1cccc(-n2ccnc2SCC(=O)Nc2cccc(S(=O)(=O)NC3=NCCC3)c2)c1C,-19.3%,-23.0%,nt,-11.7%,13.5%,39.8µM*
Cc1nc(N)sc1-c1csc(Nc2ccc(S(N)(=O)=O)cc2)n1,-21.5%,?,-15.3%,50.1µM*,-3.4%,?
CN(C(=O)c1cccc(NC(=O)Cc2ccc(NC(=O)C3CCN(C(=O)CCc4ccccc4)CC3)cc2)c1)C1CCCCC1,-3.7%,-16.4%,nt,nt,39.7%,nt
C/C(=N/NS(=O)(=O)c1ccc(CC(C)C)cc1)c1ccncc1,?,-5.7%,3.0%,-13.3%,39.8%,-1.7%[0.501 µM]
C[C@@H]1CN([C@H](C)CO)C(=O)CCCn2cc(nn2)CO[C@H]1CN(C)C(=O)Nc1ccccc1,-9.6%,nt,nt,nt,nt,nt
COC(=O)CCc1c(C)c(C(=O)c2cc(OC)c(OC)c(OC)c2)c2ccccn12,-4.3%,-23.9%,0.0%,?,13.6%,4.8%[2.33 µM]
CCCS(=O)(=O)Nc1c(C(=O)OC)[nH]c2ccccc12,-5.8%,0.0%,-10.0%,1.1%,23.8%,50.1µM*
COc1cc(-c2nc(Cn3nnc(C(=O)Nc4ccccc4)c3C)c(C)o2)cc(OC)c1OC,nt,?,nt,-37.1%,?,?
COc1ccc(S(=O)(=O)Nc2nnc(C(C)(C)C)s2)cc1,7.52µM*,-22.4%,17.8µM*,nt,-23.9%,1.78µM*
Cc1nn(CC(=O)c2cccc(Cl)c2)c(C)c1[N+](=O)[O-],2.0%,-9.6%,11.4%,-8.9%,21.5%,-0.9%
O=C(Cc1sc(Nc2ccccc2)nc1-c1ccccc1)NCc1ccccc1,-4.4%,-28.8%,?,-7.1%,?,50.1µM*
Cc1ccccc1-n1c(-c2ccc3ccccc3n2)n[nH]c1=S,-8.0%,-13.5%,-9.2%,-22.2%,23.7%,14.1µM*
O=C(Oc1ccc2ccc(O)cc2c1)C1CCCCC1,4.23µM*,?,5.0%,-22.4%,?,-27.7%
O=C(/C=C/c1ccc(Br)o1)OCc1ccccc1,-1.0%,138.7%,-11.2%,91.7%,182.0%,14.2%[59 µM]
O=C(Nc1cccc(Cl)c1)c1csc(COCCO)n1,-9.7%,nt,nt,nt,nt,nt
CCOc1ccc2[nH]c(=O)c(CN(Cc3cccs3)C(CC)c3nnnn3C(C)(C)CC)cc2c1 (configuration not stated),8.44µM*,-27.4%[11.4 µM],-5.4%,-0.6%,?,19.7%[59 µM]
O=[N+]([O-])c1ccc2[nH]c(=S)[nH]c2c1,26.7µM*,-51.7%,nt,nt,-1.7%[57 µM],nt
Cc1ccc(S(=O)(=O)N2CC=C(C(=O)NCc3ccc(F)cc3)CC2)cc1,nt,nt,?,4.6%,nt,22.4µM*
O=C1C(=O)N(Cc2cccnc2)C(c2ccc(Br)cc2)/C1=C(\O)c1ccc2c(c1)OCCO2 (configuration not stated),-0.7%,-13.9%,18.5%,-13.6%,17.7%,10.2%[59 µM]
Cc1cccc(NC(=S)NNC(=O)c2ccco2)c1,-17.3%,-18.3%,0.1%,-6.1%,2.2%,-8.9%[12.7 µM]
Cn1cccc1Cc1nnc(SCC(=O)N2CCOCC2)n1-c1ccc(F)cc1,-12.2%,-31.0%,?,-27.2%,12.4%,?
SMILES,PLK1 PBD block,JMJD2A Tudor inh,Sfp PPTase inh,BAZ2B inh,HP1b binding inh,G9a inh
N=c1n(CC(=O)c2ccc(Br)s2)c2ccccc2n1Cc1ccccc1,1.3%,-16.1%,14.1µM*,-37.1%,31.5%,?
CC(=O)Nc1ccc2nc3c(=O)[nH]c(=O)[nH]c3nc2c1,nt,-32.8%,nt,?,28.0%,?
Cc1cccc(C(O)c2ncc(-c3ccc4ccccc4c3)[nH]2)c1C (configuration not stated),-8.7%,nt,nt,nt,nt,nt
COc1nc(Cl)cn(-c2ccc(C)cc2)c1=O,5.8%,-1.4%,-1.4%,1.4%,42.3%,8.5%[59 µM]
Cc1nc(Nc2ccccc2)sc1-c1ccccc1,-3.4%,-29.4%,?,?,0.9%,?
CSc1ccc(/C=C(\NC(=O)c2ccco2)C(=O)N2CCCCC2)cc1,-0.6%,-10.3%,-3.2%,-13.2%,9.5%,nt
Cc1cccc(OCCCCCN2CCOCC2)c1C,4.6%,-13.8%,8.6%,3.0%,13.3%,-4.5%
O=C(N/N=C/c1ccc2c(c1)OCO2)c1sc2cc(Cl)ccc2c1Cl,-1.4%,89.1µM*,-11.0%,?,103.0%,0.8%[59 µM]
O=C(CCc1cn(Cc2ccc(F)cc2)c2ccccc12)N1CCOCC1,-10.6%,-18.8%,5.6%,-27.1%,14.0%,?
COc1cc(OC)cc(-c2sc3ccc(OC)cc3c2-c2ccc(OCCN3CCCCC3)cc2)c1,-13.9%,20µM*,nt,nt,-32.5%,nt
CCCCc1nc2cc(C(=O)N3CCCCC3CCNC(C)=O)ccc2o1 (configuration not stated),23.8µM*,?,7.7%,-3.9%,21.1%,?
Brc1cccc(OCCCNC2CCCC2)c1,-3.5%,15.8µM*,-5.2%,?,16.5%,15.8µM*
Cc1ccc(CCNC(=O)CS(=O)Cc2nc(-c3ccccc3Cl)oc2C)cc1 (configuration not stated),-27.2%,2.3%,-16.8%,-27.1%,69.2%,50.1µM*
COc1ccc(N2CCN(CCNC(=O)Nc3ccc([N+](=O)[O-])cc3OC)CC2)cc1,-7.4%,50.1µM*,4.7%,?,?,44.7µM*
CC1=C(C)/C(=N\OC(=O)/C=C/c2ccccc2)C=CC1=O,2.99µM*,17.8µM*,9.0%,-5.6%,?,1.5%
CCOC(=O)c1c(NC(=O)c2ccco2)n(C2CCCCC2)c2nc3ccccc3nc12,-22.8%,-14.5%,-17.4%,13.3%,54.3%,50.1µM*
COC(=O)C1C(=O)C2=C(CC1C)NC(=O)CC2c1cccc(C)c1 (configuration not stated),26.7µM*,-17.8%[11.4 µM],9.9%,7.8%,-9.7%,0.2%
CC(C)c1ccc(N2C(=O)C(Cl)=C(N3CCOCC3)C2=O)cc1,-18.5%,-7.0%,13.6%,-3.9%,31.3%,9.7%
CC(C)(C)C(=O)Nc1ccc(N=Nc2ccccc2)cc1,-0.9%,-31.0%,-5.9%,-3.9%,9.3%,1.8%
